The list is not random: actives were taken first. Their share in the collection is about 3.7%.
ATXN2 expr inh – ATXN2 expression inhibition. hit rate 0.72% among 360,000. HEK-293 ATXN2-luciferase reporter, luminescence, 24 h. AID 1745845. Potency, µM (series often up to 57 µM), for inactives: at the top dose activity change, negative = inhibition, hits mostly inhibitors; also: % is scaled to controls: 0 for no effect and ±100 for the full control effect; nearly all actives have a fitted effect of over 55% in size
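qHTS (up to 57 uM final) was run with 24 h compound exposure of reporter cells at 37 °C. Each well was multiplexed: SteadyGlo luminescence measured ATXN2-luciferase expression after a fluorogenic Gly-Phe-AFC viability readout (25 uM final).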
TGFb SMAD3 inh – TGF-b pathway inhibition; hit rate 1.2% among 410,000; Potency, µM (series often up to 46.1 µM), without a hit: top-dose activity, negative = inhibition, most hits filed as inhibitors; AID 588855; HepG2 CAGA-GFP TGF-b/SMAD3 reporter, GFP fluorescence, 18 h; TGF-beta stimulated, 500 pg/mL final; also: % is scaled to controls: 0 for no effect and ±100 for the full control effect; nearly all actives have a fitted effect of over 65% in size
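First, reporter cells (HEPG2 CAGA-GFP) rested 2 h at 37 degrees C. Next, compounds were pinned in and TGF-beta added to 500 pg/mL final. After 18 h, GFP was imaged per cell and summed per well.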
HepG2 viability – HepG2 cytotoxicity, counter-screen for TGF-b inhibitors; Potency, µM (top dose mostly 46.1 µM), for inactives: at the highest dose activity change, negative = cytotoxicity, hits mostly cytotoxic; hit rate 0.76% among 410,000; AID 588856; HepG2 CAGA-GFP viability, ATP luminescence, 18 h
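CellTiter-Glo luminescence gave cytotoxicity after 18 hours at 37 degrees C. The cells were HepG2 CAGA-GFP in 1% FBS DMEM, stimulated with 500 pg/mL TGF-beta after compound addition. %Activity was normalised to no-cell wells (complete cell-killing) and DMSO (no toxicity), and curves were fitted and classified.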
GLP-1R inv ag – GLP-1 receptor (human) inverse agonism. P43220. HEK293 GLP-1R CRE-luciferase, luminescence, 24 h; GLP-1R form is constitutively active. Potency, µM (series often up to 38.3 µM), for the others: top-dose activity change, negative = inhibition, actives largely listed as inhibitors. hit rate 1.6% among 410,000. AID 624417; also: % is scaled to controls: 0 for no effect and ±100 for the full control effect; nearly all actives have a fitted effect of over 55% in size
Target sequence (P43220 whole entry, looked up): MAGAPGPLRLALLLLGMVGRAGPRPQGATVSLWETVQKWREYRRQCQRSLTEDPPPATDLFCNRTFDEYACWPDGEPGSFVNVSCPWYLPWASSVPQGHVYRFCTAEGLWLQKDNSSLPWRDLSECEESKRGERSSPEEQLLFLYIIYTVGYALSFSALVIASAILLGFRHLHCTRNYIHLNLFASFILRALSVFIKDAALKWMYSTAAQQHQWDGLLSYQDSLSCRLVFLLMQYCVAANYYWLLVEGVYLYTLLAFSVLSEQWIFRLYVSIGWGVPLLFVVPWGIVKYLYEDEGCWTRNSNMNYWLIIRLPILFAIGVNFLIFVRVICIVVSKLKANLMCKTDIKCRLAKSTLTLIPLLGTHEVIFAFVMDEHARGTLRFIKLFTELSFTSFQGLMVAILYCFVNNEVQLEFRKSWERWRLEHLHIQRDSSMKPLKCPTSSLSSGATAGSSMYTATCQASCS
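HEK293 cells stably co-expressing a cAMP-responsive luciferase reporter and constitutively active GLP-1R were seeded, incubated 12 h, then exposed to compounds for 24 h at 37 C. Luminescence was read 12 min after detection reagent; inverse agonists lower signal.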
GLP-1R agonist – GLP-1 receptor (human) agonism | P43220 | hit rate 0.007% among 380,000 | HEK293 GLP-1R CRE-luciferase, luminescence, 4-6 h; cells express a hypersensitive GLP-1R form | Potency, µM (doses to about 45.6 µM), inactives show at the highest dose activation, most hits filed as activators; also: % of control where 0% means no effect
ATXN viability – reduces viability in counter-screen for ATXN expression inhibitors; S2 cells (HEK-293 line with an ATXN2-luciferase reporter) viability, CellTiter-Fluor protease fluorescence, 24 h; Potency, µM (highest dose often 56.7 µM), actives largely listed as cytotoxic; hit rate 0.49% among 400,000; also: nearly all actives have a fitted effect of over 40% in size
The depositor's hits bear a star; i = inactive; ? = inconclusive; . = no result given; ! = a repeat was not active. Calls follow the shape of the dose curve; as a rule, active = well fitted curve in the direction sought with a large enough effect; inconclusive = small, poorly fitted or top-dose-only effect, or another doubt; inactive = no such curve, though single readings can be large; an effect the other way counts as inactive or inconclusive. Potency is read from the fitted curve at half-maximal effect.

SMILES | ATXN2 expr inh | TGFb SMAD3 inh | HepG2 viability | GLP-1R inv ag | GLP-1R agonist | ATXN viability
COCC1CCCN(Cc2ccc3c(c2)CN(C(=O)c2ccc(OC)nc2OC)CCO3)C1 (stereo not drawn) | . | . | . | . | . | i
O=C(O)c1ccccc1-c1c2cc(I)c(=O)c(I)c-2oc2c(I)c(O)c(I)cc12 | -23.8% | 30.8% | -13.2% | -14.8% | -0.4% | 4.47µM*
COC(=O)[C@H](C)[C@H](CC(C)C)NC(=O)[C@H](C)[C@H](CC(C)C)NC(=O)c1ccccn1 | . | -20.3% | 4.2% | . | . | .
Cc1nnc(N2CCCC(C(=O)Nc3cccc(C(F)(F)F)c3)C2)c2nn(-c3ccccc3)c(C)c12 (stereo not drawn) | -20.4% | ? | -82.7% | -15.7% | . | 15.8µM*
Cc1ccc(C(=O)Nc2nnc(S(=O)(=O)N3c4ccccc4CC3C)s2)cc1 (stereo not drawn) | 9.5% | -29.2% | -24.2% | ? | . | i
CCOC(=O)C(CS)NCCN[C@@H](CS)C(=O)OCC (stereo partly drawn) | . | . | . | . | -0.9% | .
COc1cccc(/C=N/Nc2nc(Nc3ccc([N+](=O)[O-])cc3)nc(N3CCCC3)n2)c1O | ? | -22.2% | 2.9% | 2.82µM* | -2.4% | i
COC(=O)c1cc(C(=O)N2CCN(c3ncccn3)CC2)cc([N+](=O)[O-])c1 | -0.1% | 8.7% | -4.1% | -0.3% | 7.5% | i
COc1ccc(C(=O)CCS(=O)(=O)c2ccc(C)cc2)cc1OC | 2.3% | ? | 15.8µM* | ? | -2.5% | i
O=C(C1CCN(Cc2ccc(Cl)cc2)CC1)N1CCN(C(c2ccccc2)c2ccccc2)CC1 | ? | ? | -99.6% | 3.98µM* | -4.5% | ?
CC(C)Oc1ccc(CN2CCc3nc(Nc4ccc5c(c4)OCCO5)ncc3C2)cc1 | -29.9% | ? | -34.8% | ? | . | i
CC1(C)SC2[C@@H](N=CN3CCCCCC3)C(=O)N2[C@H]1C(=O)O (stereo partly drawn) | . | . | . | . | -6.5% | .
Cc1c(C(=O)N(C)C2CCOC2)sc2ncnc(NCC3(c4ccccc4)CCOCC3)c12 (stereo not drawn) | . | . | . | . | . | i
CCCCNC(=O)C1=CC(c2ccc3c(c2)OCO3)=NS(=O)(=O)N1C | -2.6% | -5.0% | -4.9% | 6.3% | . | i
COc1ccccc1C1CN(CCNC(=O)c2cscn2)Cc2ccccc2O1 (stereo not drawn) | . | . | . | . | . | i
Cc1ccc(F)cc1-c1nc(NC(C)C)nc2cc(-c3ccccc3)sc12 | 0.7% | 0.3% | -17.0% | ? | 19.8% | i
COC(=O)C(C(C)C)N1CC(=O)c2ccccc2S1(=O)=O (stereo not drawn) | . | -20.9% | -5.6% | . | . | .
CC(=O)c1ccc(Nc2nc(C(N)Cc3ccc(C(F)(F)F)cc3)cs2)cc1 (stereo not drawn) | 0.0% | ? | -93.9% | ? | -2.3% | i
O=C1/C(=C/c2cccnc2)CCC/C1=C\c1cccnc1 | 17.8µM* | 3.98µM* | -98.9% | ? | -24.0% | 11.2µM*
c1ccc(-n2cnnn2)cc1 | . | . | . | . | -3.3% | .
CCCCN(CCCNC(=S)NCCCc1cnc[nH]1)c1ccc(Br)cn1 | ? | ? | -41.1% | . | 4.7% | 17.8µM*
O=C(O)Cn1cc(/C=N/Nc2ccc([N+](=O)[O-])cn2)c2ccccc21 | 2.5% | 0.6% | -16.8% | -22.0% | -0.2% | ?
CC(=O)Nc1ccccc1NS(=O)(=O)c1ccccc1NO | . | ? | -13.8% | . | . | .
Cc1cccc(C(=O)Nc2ccc(NC(=O)c3cccc(C)c3)cc2)c1 | . | -2.4% | -13.2% | -14.4% | 1.8% | ?
Cc1cccc(Nc2nnc(SCC(=O)NC3CCCc4ccccc43)s2)c1C (stereo not drawn) | -9.4% | -7.2% | -0.6% | 8.91µM* | 5.2% | i
SMILES | ATXN2 expr inh | TGFb SMAD3 inh | HepG2 viability | GLP-1R inv ag | GLP-1R agonist | ATXN viability
C=C1C(=O)[C@]23C[C@H]1CC[C@H]2[C@]1(C)[C@@H](OC(C)=O)CC[C@@](C)(C(=O)O)[C@H]1C[C@@H]3OC(C)=O | 17.8µM* | 10µM* | -85.5% | ? | -0.6% | ?
COc1ccc(Cl)cc1S(=O)(=O)Nc1ccc2c(c1)n(C)c(=O)n2C | 47.6% | -18.6% | 20µM*! | 53.7% | 15.1% | i
Cc1cc(Cl)ccc1OCC(=O)Nc1c(C(=O)c2ccccc2)oc2ccccc12 | . | 2.3% | -5.5% | 9.9% | . | .
CCN(CC)CCCNC(=O)c1oc2c(c1C)-c1nn(Cc3ccc(Cl)cc3)cc1CC2 | . | -25.0% | 12.6µM* | ? | . | .
COc1ccc(N2CCN(c3oc(COc4ccccc4)nc3C#N)CC2)cc1 | 2.6% | -2.9% | -20.1% | 2.82µM* | 3.9% | i
CCNc1nc(NC(C)C)nc(SCCOc2ccc(C)cc2)n1 | 2.5% | ? | -9.4% | 7.94µM* | 33.4% | i
O=C(/C=C/c1cccnc1)/C=C/c1cccnc1 | ? | 3.55µM* | 6.31µM* | ? | -3.9% | ?
N#Cc1nc(COc2ccc(-c3ccccc3)cc2)oc1NCCCN1CCOCC1 | 31.6µM* | 7.4% | -42.5% | ? | -2.3% | ?
Cc1ccc(Cl)cc1N1CCN(C(=O)c2ccc(CS(=O)c3ccccc3)o2)CC1 (stereo not drawn) | . | ? | -23.8% | ? | . | .
COc1ccccc1[C@H]1C(c2cccc(Cl)c2)=NN(c2ccccc2)[C@@H]1CO | ? | 12.6µM* | 12.6µM* | ? | -1.3% | .
O=C(C1=C[C@H](C2CCCCC2)C[C@H](OCc2ccc(CO)cc2)O1)N1CCN(Cc2ccc3c(c2)OCO3)CC1 | ? | ? | -11.0% | ? | 5.0% | ?
COc1c(Cl)cc(C(=O)Nc2ccccc2-c2ccccc2)cc1Cl | 4.7% | -14.8% | 1.5% | 10µM* | -12.3% | i
O=C(Nc1ccccc1F)C(Cc1ccccc1)n1cccc1 (stereo not drawn) | . | -11.3% | -22.4% | -33.3% | . | .
N/C(=N\OC(=O)c1ccc([N+](=O)[O-])cc1Cl)c1ccccn1 | ? | -18.5% | -48.4% | 1.78µM* | -8.2% | i
CCSc1nc2ccccc2c(=O)n1C1CCOC(C)(C)C1 (stereo not drawn) | -15.0% | 3.0% | -2.7% | ? | 22.6% | i
CC(=O)Nc1ccc(NC(=O)CSc2ccc(-c3ccc4c(c3)OCO4)nn2)cc1 | 5.6% | 3.4% | -10.9% | 22.1% | 14.3% | i
C=CCNc1oc(COc2ccc(C)cc2)nc1C#N | 34.5% | 11.1% | -2.9% | 30.3% | 3.3% | i
O=C(CN(Cc1ccco1)Cc1ccco1)Nc1cc(S(=O)(=O)N2CCCCC2)ccc1Cl | . | ? | 4.9% | 10µM* | -2.9% | i
